Assay results from PubChem BioAssay (NCATS).
Results filed as inconclusive are left out. Entries that show only a call come without a potency. Calls of active or inactive are those of the source. Unless noted, calls follow the shape of the dose curve; as a rule, active = well fitted curve in the direction sought with a large enough effect; inconclusive = small, poorly fitted or top-dose-only effect, or another doubt; inactive = no such curve, though single readings can be large; an effect the other way counts as inactive or inconclusive.

Legend:
[1] = target: Glutathione peroxidase 1 (Homo sapiens) (UniProt P07203); experiment: Primary qHTS Assay for Inhibitors of Recombinant Selenoprotein Glutathione Peroxidase 1 (GPX1) (AID 1845191); settings: recombinant GPX1, GR-coupled NADPH fluorescence, 15 min; series mostly up to 48.8 µM; also: nearly all actives have a fitted effect of over 65% in size
Glutathione peroxidase 1 (Homo sapiens), sequence (P07203 whole entry, looked up): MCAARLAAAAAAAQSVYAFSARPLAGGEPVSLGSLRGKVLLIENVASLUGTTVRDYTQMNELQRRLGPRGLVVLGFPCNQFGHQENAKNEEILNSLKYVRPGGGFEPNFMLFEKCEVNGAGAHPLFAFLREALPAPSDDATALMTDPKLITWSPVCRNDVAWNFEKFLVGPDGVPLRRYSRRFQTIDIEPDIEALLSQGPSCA
In short: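 10 nM GPX1 + cpd, 30 min RT; start w/ 1 mM GSH, 0.5 mM cumene hydroperoxide, 0.5 mM NADPH, 100 nM GR, 0.01% BSA; buffer 50 mM Tris-HCl pH 7.5, 2 mM EDTA, 150 mM NaCl; Fl 340/450, 0 & 15 min.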

[2] = target: Phospholipid hydroperoxide glutathione peroxidase GPX4 (Homo sapiens) (UniProt P36969); experiment: Primary qHTS Assay for Inhibitors of Recombinant Selenoprotein Glutathione Peroxidase 4 (GPX4) (AID 1845192); settings: recombinant GPX4, GR-coupled NADPH fluorescence, 15 min; series mostly up to 50 µM; also: nearly all actives have a fitted effect of over 65% in size
Phospholipid hydroperoxide glutathione peroxidase GPX4 (Homo sapiens), sequence (P36969 whole entry, looked up): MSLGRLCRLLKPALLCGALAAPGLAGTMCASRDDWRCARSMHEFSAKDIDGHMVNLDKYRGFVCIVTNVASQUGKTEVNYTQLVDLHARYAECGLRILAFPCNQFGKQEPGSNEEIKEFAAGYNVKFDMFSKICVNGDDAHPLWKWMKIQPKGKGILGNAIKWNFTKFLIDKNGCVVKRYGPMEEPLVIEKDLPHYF
In short: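 NADPH consumption, followed by fluorescence at 340/450 nm between 0 and 15 min, reports GPX4 activity via coupled glutathione reductase (100 nM). Enzyme 200 nM was pre-exposed to compound 30 min; 0.5 mM cumene hydroperoxide and 1 mM GSH served as substrates.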

[3] = target: Luciferin 4-monooxygenase (Photinus pyralis) (UniProt P08659); experiment: Primary firefly luciferase (FLuc) qHTS assay for identification of artifact compounds. (AID 1845220); settings: purified firefly luciferase, luminescence, 5 min; series mostly up to 54.1 µM; also: nearly all actives have a fitted effect of over 60% in size
In short: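 Cell-free, 1536-well qHTS. Buffer pH 7.6 with 0.01% Tween-20 and 0.05% BSA; 10 uM D-luciferin, 10 uM ATP; 10 nM P. pyralis luciferase; luminescence after 5 min.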

[4] = Primary fluorescence-based thiol-reactive (MSTI) qHTS assay for identification of artifact compounds. (AID 1845221); settings: MSTI thiol-reactivity probe, 1 h; series mostly up to 53.8 µM;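 also: thiol-reactive compounds lower the probe fluorescence signal; nearly all actives have a fitted effect of over 65% in size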
In short: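 MSTI probe at 4 uM final in 2% DMSO/PBS pH 7.4; compounds, 1 h at room temperature in dark. Fluorescence Ex/Em 525/598 nm, normalised to Acetyl-MSTI and MSTI, fitted to 4-parameter Hill.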

[5] = system: Nanoluciferase (engineered Oplophorus gracilirostris luciferase); experiment: Primary Nanoluciferase (NLuc) qHTS assay for identification of artifact compounds. (AID 1845222); settings: NLuc-conditioned medium, Nano-Glo luminescence, 5 min; series mostly up to 54.1 µM
In short: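 Compounds are pinned into diluted (1:55) conditioned medium of NLuc-expressing S16 cells and held 15 min at room temperature protected from light. Nano-Glo substrate follows, and luminescence is read 5 min later.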

[6] = qHTS drug screen for cell cycle checkpoint inhibitors in PARPi-resistant BRCA-mutant ovarian cancer cell lines. (AID 1963452; calls by dose curve; also: potency is read from the fitted curve at half-maximal effect); settings: PEO1/OlaR viability, CellTiter-Glo luminescence, 96 h; for Z-AUC: stronger effect = lower value
In short: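 PEO1, PEO4 and PEO1/OlaR ovarian cancer cells, 600 per well, exposed 96 h at 37C to a dilution series. Viability read by CellTiter-Glo luminescence, normalized to DMSO and empty wells; activity summarized as Z-AUC.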

[7] = Primary redox qHTS assay for identification of artifact compounds. (AID 1845223); settings: Amplex Red/HRP redox cycling with DTT, fluorescence; series mostly up to 53.8 µM
In short: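 Amplex Red (25 uM) and HRP (250 mU/mL) in HBSS, with compounds for 15 min, then 250 uM DTT for 30 min, room temperature, dark. Fluorescence 525/598 nm read; normalized to DMSO and 10 uM DA3003; Hill fit.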

[8] = measured here: PEO1 parental Z-AUC

COc1cccc(OC)c1C(=O)N[C@@H]1C(=O)N2[C@@H]1SC(C)(C)[C@@H]2C(=O)O
Potency [1]: inactive | Potency [2]: inactive | outcome [3]: inactive | Potency [4]: inactive | Potency [5]: inactive

Clc1ccc2c(c1)CCc1cccnc1C2=C1CCNCC1
Potency [1]: inactive | Potency [2]: inactive

C/C=C(/C(=C/C)c1ccc(O)cc1)c1ccc(O)cc1
Potency [1]: inactive | Potency [2]: inactive

C[C@]12C=CC(=O)C=C1CC[C@@H]1[C@@H]2[C@@H](O)C[C@@]2(C)[C@H]1CC[C@]2(O)C(=O)CO
Potency [1]: inactive | Potency [2]: inactive | Z-AUC [6]: -0.821 (inactive) | Z-AUC [6, 8]: 0.0884 | Z-AUC ([6]; measured here: PEO4 Z-AUC): -0.444

O=c1[nH]c(=O)n([C@H]2CCCO2)cc1F
Potency [1]: inactive | Potency [2]: inactive | outcome [3]: inactive | Potency [4]: inactive | Potency [5]: inactive | outcome [7]: inactive

CC(C)(C)CC(C)(C)c1ccc(OCCOCC[N+](C)(C)Cc2ccccc2)cc1
Potency [1]: inactive | outcome [3]: inactive | Potency [4]: inactive | Potency [5]: inactive | outcome [7]: inactive

C#C[C@]1(OC(C)=O)CC[C@H]2[C@@H]3CCC4=C[C@@H](OC(C)=O)CC[C@@H]4[C@H]3CC[C@@]21C
Potency [1]: inactive | Potency [2]: inactive | outcome [3]: inactive | Potency [4]: inactive | Potency [5]: inactive | outcome [7]: inactive

CC(=O)O[C@]1(C(C)=O)CC[C@H]2[C@@H]3C[C@H](C)C4=CC(=O)CC[C@]4(C)[C@H]3CC[C@@]21C
Potency [1]: inactive | Potency [2]: inactive | outcome [3]: inactive | Potency [4]: inactive | Potency [5]: inactive | outcome [7]: inactive | Z-AUC [6]: -1.26 (inactive) | Z-AUC [6, 8]: -0.257 | Z-AUC ([6]; measured here: PEO4 Z-AUC): 0.0735

COc1ccc(CN2CCN(C(c3ccc(F)cc3)c3ccc(F)cc3)CC2)c(OC)c1OC
Potency [1]: inactive | outcome [3]: inactive | Potency [4]: inactive | Potency [5]: inactive | outcome [7]: inactive

CN1CCN(C(c2ccccc2)c2ccccc2)CC1
Potency [1]: inactive | Potency [2]: inactive | outcome [3]: inactive | Potency [5]: inactive | outcome [7]: inactive

Nc1ccn([C@@H]2O[C@H](CO)[C@@H](O)C2(F)F)c(=O)n1
Potency [2]: inactive | outcome [3]: inactive | Potency [4]: inactive | Potency [5]: inactive | outcome [7]: inactive | Potency [6]: 7.8 nM (active) | Z-AUC [6, 8]: -3.27 | Z-AUC ([6]; measured here: PEO4 Z-AUC): -1.86

CCN1CCN(c2cc3c(cc2F)c(=O)c(C(=O)O)cn3C2CC2)CC1
Potency [2]: inactive

NC(=NCCCCCCN=C(N)/N=C(\N)Nc1ccc(Cl)cc1)/N=C(\N)Nc1ccc(Cl)cc1
Potency [1]: inactive | outcome [3]: inactive | Potency [4]: inactive | Potency [5]: inactive | outcome [7]: inactive

COC(=O)CCc1ccc(OCC(O)CNC(C)C)cc1 (configuration not stated)
Potency [1]: inactive | Potency [2]: inactive | outcome [3]: inactive | Potency [4]: inactive | Potency [5]: inactive | outcome [7]: inactive

CC1(C)O[C@@H]2C[C@H]3[C@@H]4C[C@H](F)C5=CC(=O)C=C[C@]5(C)[C@H]4[C@@H](O)C[C@]3(C)[C@]2(C(=O)CO)O1
Potency [1]: inactive | Potency [2]: inactive | Z-AUC [6]: 0.212 (inactive) | Z-AUC [6, 8]: 1.77 | Z-AUC ([6]; measured here: PEO4 Z-AUC): 0.487

Cc1ccc(C(=O)C(C)CN2CCCCC2)cc1 (configuration not stated)
Potency [1]: inactive | outcome [3]: inactive | Potency [4]: inactive | Potency [5]: inactive | outcome [7]: inactive

CC/C(=C(/CC)c1ccc(O)cc1)c1ccc(O)cc1
Potency [1]: inactive | Potency [2]: inactive | Z-AUC [6]: -0.318 (inactive) | Z-AUC [6, 8]: -0.188 | Z-AUC ([6]; measured here: PEO4 Z-AUC): 0.271

CN(C/C=C/c1ccccc1)Cc1cccc2ccccc12
Potency [2]: inactive

Cc1ccc(Nc2c(F)cccc2Cl)c(CC(=O)O)c1
Potency [1]: inactive | Potency [2]: inactive | outcome [3]: inactive | Potency [5]: inactive | outcome [7]: inactive

CN1[C@@H]2CC[C@H]1CC(OC(=O)c1c[nH]c3ccccc13)C2 (some centres not stated)
Potency [1]: inactive | Potency [2]: inactive | outcome [3]: inactive | Potency [4]: inactive | Potency [5]: inactive | outcome [7]: inactive

C[C@]12CC[C@@H]3c4ccc(O)cc4CC[C@H]3[C@@H]1C[C@@H](O)[C@@H]2O
Potency [1]: inactive | Potency [2]: inactive | Z-AUC [6]: -0.032 (inactive) | Z-AUC [6, 8]: 0.00281 | Z-AUC ([6]; measured here: PEO4 Z-AUC): 0.225

O=c1[nH]c(=O)n([C@H]2C[C@H](O)[C@@H](CO)O2)cc1C(F)(F)F
Potency [1]: inactive | Z-AUC [6]: -0.642 (inactive) | Z-AUC [6, 8]: -0.928 | Z-AUC ([6]; measured here: PEO4 Z-AUC): -0.403

COC(=O)C1=C(C)NC(C)=C(C(=O)O[C@@H]2CCCN(Cc3ccccc3)C2)[C@@H]1c1cccc([N+](=O)[O-])c1
Potency [1]: inactive | Potency [2]: inactive | outcome [3]: inactive | Potency [4]: inactive | outcome [7]: inactive

CN(C)CCCOc1nn(Cc2ccccc2)c2ccccc12
Potency [1]: inactive | Potency [2]: inactive | outcome [3]: inactive | Potency [4]: inactive | Potency [5]: inactive | outcome [7]: inactive

COc1cccc2c1C(=O)c1c(O)c3c(c(O)c1C2=O)C[C@@](O)(C(=O)CO)C[C@@H]3O[C@H]1C[C@H](N)[C@H](O)[C@H](C)O1
Potency [2]: inactive | Z-AUC [6]: -0.906 (inactive) | Z-AUC [6, 8]: -0.971 | Z-AUC ([6]; measured here: PEO4 Z-AUC): -0.369

OC[C@H]1O[C@H](O[C@]2(CCl)O[C@H](CCl)[C@@H](O)[C@@H]2O)[C@H](O)[C@@H](O)[C@H]1Cl
Potency [1]: inactive | Potency [2]: inactive | outcome [3]: inactive | Potency [4]: inactive | Potency [5]: inactive | outcome [7]: inactive

COc1c(C)c2c(c(O)c1C/C=C(\C)CCC(=O)O)C(=O)OC2
Potency [1]: inactive | Potency [2]: inactive | Z-AUC [6]: -0.522 (inactive) | Z-AUC [6, 8]: -0.0213 | Z-AUC ([6]; measured here: PEO4 Z-AUC): -0.309
